Source: PubChem BioAssay (NCATS)
Records with an inconclusive call do not appear. Where a call stands in place of a potency, no number is given. The source made the active and inactive calls. Calls follow the shape of the dose curve; as a rule, active = well fitted cell-killing curve with a large enough effect; inconclusive = small, poorly fitted or top-dose-only effect, or effect the other way; inactive = no such curve, though single readings can be large or run the other way.

test: Quantitative High-Throughput drug screen in 47 multiple myeloma cell lines against the NCATS MIPE library collection: PE2_PLB cell viability assay (AID 1919869); details: PE2_PLB myeloma cells viability, ATP luminescence, 48 h; series mostly up to 45.8 µM; also: nearly all actives have a fitted effect of over 35% in size
Outline: (§1)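 Viability after 48 h drug exposure was measured as ATP-dependent luminescence. Cells, 500 per well, sat at 37 °C under 5% CO2; DMSO wells set 100%, media-only wells 0%.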
Potency is read from the fitted curve at half-maximal effect.

SMILES | Potency
C[C@]12CC[C@@H]3[C@@H](CCC4=CC(=O)CC[C@@H]43)[C@@H]1CC[C@@H]2OC(=O)CCc1ccccc1 | inactive
CCOC(=O)c1c(C(C#N)=CN)c2ccc(Cl)c(Cl)c2n1C | inactive
Cc1nc(-c2ccc(-c3ccc(C(=O)N4CCc5cc6c(cc54)C4(CCN(C)CC4)CO6)cc3)c(C)c2)no1 | inactive
CC(C)N[C@@H]1CCn2c(=O)[nH]c3cccc(c32)[C@@H]1O | 4.18 µM (active)
N=c1c2c(-c3ccccc3)c(-c3ccccc3)n(Cc3ccccc3)c2ncn1C1CCC(O)CC1 (stereo not drawn) | 4.69 µM (active)
CSCC[C@@H](NC(=O)[C@@H](Cc1ccccc1)NC(=O)CNC(=O)CNC(=O)[C@@H](N)Cc1ccc(O)cc1)C(=O)O | inactive
CCOC(=O)c1cncn1[C@H](C)c1ccccc1 | inactive
CC[C@H]1C=CC=CC[C@@H](C)[C@H](O)[C@@](C)(O)C(=O)[C@@H](C)[C@H](O)[C@@H](C)C(=O)[C@@H](C)[C@H](O)[C@@H](C)C=CC(=O)O[C@@H]2[C@@H](C)[C@H](CC1)O[C@]1(CC[C@H](C)[C@H](C[C@@H](C)O)O1)[C@H]2C | 9.35 µM (active)
N#C[C@H](O[C@@H]1O[C@H](CO[C@@H]2O[C@H](CO)[C@H](O)[C@H](O)[C@H]2O)[C@H](O)[C@H](O)[C@H]1O)c1ccccc1 | 18.7 µM (active)
CC1=NN=C(c2ccc(N)cc2)c2cc3c(cc2C1)OCO3 | inactive
Cc1c(C(=O)c2cccc3ccccc23)c2cccc3c2n1[C@H](CN1CCOCC1)CO3 | 23.5 µM (active)
CCN1C[C@]2(OC(=O)c3ccccc3NC(C)=O)CC[C@H](OC)[C@@]34[C@H]5CC6[C@@H](OC)C[C@](O)(C(C[C@@H]23)[C@@H]14)[C@@]5(O)[C@@H]6OC | inactive
CC1(N2CCC(n3c([C@@H]4CCCNC4)nc4ccccc43)CC2)CCCCCCC1 | 16.6 µM (active)
O=C1CCC[C@@H]2[C@H]3CCCN4CCC[C@@H](CN12)[C@@H]34 | inactive
O=[N+]([O-])c1ncc[nH]1 | inactive
CN[C@@H]1Cc2cccc3[nH]c(=O)n(c23)C1 | inactive
CC(C)(C)c1cc(C=C(C#N)C#N)cc(Br)c1O | 5.26 µM (active)
CCCN1CCO[C@@H]2c3cc(O)ccc3OC[C@@H]21 | inactive
CCOP(=O)(OCC)C(C)NC(=O)N(CCCl)N=O (stereo not drawn) | inactive
C[C@]12Cc3cn[nH]c3C[C@@H]1CC[C@@H]1[C@H]2CC[C@@]2(C)[C@H]1CC[C@]2(C)O | inactive
CC(N[C@H]1C[C@H]1c1ccccc1)c1ccc2c(c1)OCCO2 (stereo partly drawn) | inactive
COC[C@H]1OC(=O)c2coc3c2[C@@]1(C)C1=C(C3=O)[C@@H]2CC[C@H](O)[C@@]2(C)C[C@@H]1OC(C)=O | 0.743 µM (active)
COc1ccc(C(=O)c2c(C)n(CCN3CCOCC3)c3cc(I)ccc23)cc1 | 13.2 µM (active)
C[C@](O)(COc1ccc(C#N)cc1)C(=O)Nc1ccc(C#N)c(C(F)(F)F)c1 | 18.7 µM (active)
C[C@]12CCC(=O)C(O)=C1CC[C@@H]1[C@H]3CCC(=O)[C@@]3(C)CC[C@@H]12 | inactive

test: Quantitative High-Throughput drug screen in 47 multiple myeloma cell lines against the NCATS MIPE library collection: PCM6_Riken cell viability assay (AID 1919870); details: CellTiter-Glo ATP, 48 h; series mostly up to 45.8 µM; also: nearly all actives have a fitted effect of over 30% in size
Outline: as §1

SMILES | Potency
C[C@]12CC[C@@H]3[C@@H](CCC4=CC(=O)CC[C@@H]43)[C@@H]1CC[C@@H]2OC(=O)CCc1ccccc1 | inactive
CCOC(=O)c1c(C(C#N)=CN)c2ccc(Cl)c(Cl)c2n1C | inactive
CC(C)N[C@@H]1CCn2c(=O)[nH]c3cccc(c32)[C@@H]1O | 5.26 µM (active)
CSCC[C@@H](NC(=O)[C@@H](Cc1ccccc1)NC(=O)CNC(=O)CNC(=O)[C@@H](N)Cc1ccc(O)cc1)C(=O)O | inactive
Cc1c(N)nc([C@H](CC(N)=O)NC[C@@H](N)C(N)=O)nc1C(=O)N[C@H](C(=O)N[C@@H](C)[C@H](O)[C@@H](C)C(=O)N[C@@H](C(=O)NCCc1nc(-c2nc(C(=O)NCCC[S+](C)C)cs2)cs1)[C@@H](C)O)C(O[C@H]1O[C@H](CO)[C@H](O)[C@@H](O)[C@@H]1O[C@H]1O[C@H](CO)[C@@H](O)[C@H](OC(N)=O)[C@H]1O)c1cnc[nH]1 (stereo partly drawn) | inactive
C[C@]12CC[C@H]3[C@@H](CCC4=CC(=O)CC[C@@]43C)[C@H]1CC[C@H]2OC(=O)CCC1CCCC1 | inactive
Cc1ccccc1-n1c(Cn2ncc3c(N)ncnc32)nc2cccc(C)c2c1=O | 0.296 µM (active)
CCOC(=O)c1cncn1[C@H](C)c1ccccc1 | inactive
O=C(N[C@H]1CN2CCC1CC2)c1ccc(Cl)cc1 | 8.33 µM (active)
CCNC(=O)CC1N=C(c2ccc(Cl)cc2)c2cc(OC)ccc2-n2c(C)nnc21 (stereo not drawn) | 23.5 µM (active)
N#C[C@H](O[C@@H]1O[C@H](CO[C@@H]2O[C@H](CO)[C@H](O)[C@H](O)[C@H]2O)[C@H](O)[C@H](O)[C@H]1O)c1ccccc1 | 18.7 µM (active)
CC1=NN=C(c2ccc(N)cc2)c2cc3c(cc2C1)OCO3 | inactive
Cc1c(C(=O)c2cccc3ccccc23)c2cccc3c2n1[C@H](CN1CCOCC1)CO3 | inactive
CCN1C[C@]2(OC(=O)c3ccccc3NC(C)=O)CC[C@H](OC)[C@@]34[C@H]5CC6[C@@H](OC)C[C@](O)(C(C[C@@H]23)[C@@H]14)[C@@]5(O)[C@@H]6OC | inactive
CC1(N2CCC(n3c([C@@H]4CCCNC4)nc4ccccc43)CC2)CCCCCCC1 | 14.8 µM (active)
O=C1CCC[C@@H]2[C@H]3CCCN4CCC[C@@H](CN12)[C@@H]34 | inactive
CN[C@@H]1Cc2cccc3[nH]c(=O)n(c23)C1 | inactive
CC(C)(C)c1cc(C=C(C#N)C#N)cc(Br)c1O | 18.7 µM (active)
CCCN1CCO[C@@H]2c3cc(O)ccc3OC[C@@H]21 | inactive
CCOP(=O)(OCC)C(C)NC(=O)N(CCCl)N=O (stereo not drawn) | inactive
CC(O)=C(C#N)C(=O)Nc1cc(Br)ccc1Br | 1.32 µM (active)
C[C@]12Cc3cn[nH]c3C[C@@H]1CC[C@@H]1[C@H]2CC[C@@]2(C)[C@H]1CC[C@]2(C)O | inactive
COC[C@H]1OC(=O)c2coc3c2[C@@]1(C)C1=C(C3=O)[C@@H]2CC[C@H](O)[C@@]2(C)C[C@@H]1OC(C)=O | 3.72 µM (active)
CN(C)NC(=O)CCC(=O)O | 20.9 µM (active)
COc1ccc(C(=O)c2c(C)n(CCN3CCOCC3)c3cc(I)ccc23)cc1 | 11.8 µM (active)
O=C(NCC1CCOCC1)c1cnc(Nc2ccc(Cl)cc2Cl)nc1C(F)(F)F | 5.9 µM (active)
O=C(Nc1ccncc1)C(=O)c1cn(Cc2ccc(Cl)cc2)c2ccccc12 | 0.0059 µM (active)
CC(=O)Nc1ccc(OC[C@](C)(O)C(=O)Nc2ccc([N+](=O)[O-])c(C(F)(F)F)c2)cc1 | inactive
